The text below walks through data of PubChem BioAssay.

The source made the active and inactive calls. Unless noted, no rule for the calls is given here.

The subject of test [1] is Wnt5a (protein binding on small-molecule microarray). In words: small molecules binding Wnt5a protein – biophysical, small-molecule microarray, 635/667 nm fluorescence, primary screen (AID 1142).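 Also: fluorescence read at 667 nm with signal to noise per printed feature.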 Particulars: 635 nm fluorescence, higher = more signal.
A short description of test [2]: ATP-based viability of Huh7 replicon cells – cell-based, CellTiter-Glo luminescence, basal, 48 h, cytotoxicity control for HCV replication inhibitor project, primary screen (AID 1143).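 Also: Huh7 hepatoma cells carrying a hepatitis C replication reporter with no stimulus; test concentration not given here.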 Conditions: higher = more signal, called active from +8 up or from −8 down. A general note: A replicon is a self-replicating genome or part of one, used to study replication in cells.

Test [3] in a line: Pseudomonas biofilm growth suppression – PAO1 strain, BacTiter-Glo luminescence, LB-PBS, primary screen (AID 1144). Conditions: P. aeruginosa PAO1 biofilm, 12 h, higher = more signal.
Test [4] is described as follows: basal CRE-LacZ reporter activity in PC12 – cell-based, unstimulated, primary screen (AID 1145). Conditions: no forskolin, luminescence, 4.5 h, higher = more signal, called active from +8 up or from −8 down.
Test [5] is described as follows: forskolin-driven CRE-LacZ activity in PC12 – cell-based, CRE-LacZ reporter, forskolin-stimulated, primary screen (AID 1146).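 Also: PC12 cells with 6xCRE LacZ reporter stimulated by forskolin 10 µM; beta-galactosidase reporter signal reflecting CREB driven transcription.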 Conditions: luminescence, 4.5 h, higher = more signal, called active from +8 up or from −8 down.
Test [6] concerns the target Streptavidin (Streptomyces avidinii) (UniProt P22629). In words: compounds binding control protein streptavidin – biophysical, small-molecule microarray, 635/667 nm fluorescence, artefact control for SMM compound annotation, primary screen (AID 1147).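 Also: signal reflects streptavidin binding to arrayed compounds as a control protein.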 Conditions: higher = more signal.
A short description of test [7]: probe aInhba binding on compound microarray – biochemical, small-molecule microarray, 635/667 nm fluorescence, primary screen (AID 1148).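 Also: score merges 667nm spot fluorescence with signal-to-noise for antibody binding to printed compounds.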 Particulars: higher = more signal.
Test [8] has as its target Torsin-1A (Homo sapiens) (UniProt O14656). As to the kind of experiment: TOR1A wild-type binding on microarray – cell lysate, small-molecule microarray, lysate, 635/667 nm, primary screen (AID 1149). Conditions: COS7 hTOR1A-WT lysate, 635 nm fluorescence, higher = more signal.
The target is the same in test [9]. In words: torsin A mutant lysate binding on microarrays – cell lysate, small-molecule microarray, COS7 lysate, 635/667 nm fluorescence, primary screen (AID 1150).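 Also: score pools 667 nm emission and signal to noise measuring lysate protein binding.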 Conditions: COS7 hTOR1A mutant lysate, 635 nm fluorescence, higher = more signal.
For test [10], the system named is Sonic hedgehog protein (Shh). As to the kind of experiment: Sonic hedgehog microarray binding compounds – biochemical, small-molecule microarray, 635/667 nm fluorescence, primary screen (AID 1151).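 Also: Shh protein binding to compounds spotted on small-molecule microarray slides; score combines spot fluorescence intensity with signal-to-noise across triplicate slides.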 Particulars: 635 nm fluorescence, higher = more signal.

Sequence of Torsin-1A (Homo sapiens) (O14656 whole entry, looked up): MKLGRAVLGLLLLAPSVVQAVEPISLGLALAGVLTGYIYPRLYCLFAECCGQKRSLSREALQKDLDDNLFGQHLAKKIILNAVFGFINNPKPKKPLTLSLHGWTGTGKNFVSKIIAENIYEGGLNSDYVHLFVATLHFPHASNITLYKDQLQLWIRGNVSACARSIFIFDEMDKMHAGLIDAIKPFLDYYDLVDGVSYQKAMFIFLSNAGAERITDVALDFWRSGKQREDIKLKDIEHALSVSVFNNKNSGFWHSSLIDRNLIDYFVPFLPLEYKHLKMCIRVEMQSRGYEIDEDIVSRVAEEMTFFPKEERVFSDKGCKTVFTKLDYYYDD
Sequence of Streptavidin (Streptomyces avidinii) (P22629 whole entry, looked up): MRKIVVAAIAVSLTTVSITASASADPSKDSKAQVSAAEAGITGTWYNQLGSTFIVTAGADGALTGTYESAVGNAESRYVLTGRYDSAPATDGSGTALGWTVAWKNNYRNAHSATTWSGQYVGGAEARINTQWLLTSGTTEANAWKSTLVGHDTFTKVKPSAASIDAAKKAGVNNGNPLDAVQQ

With `CC(C)N1C(=O)[C@@]2(Cc3ccccc31)c1ccccc1C(=O)N(C1CCCCC1)[C@H]2c1ccc(CO)cc1`, the composite z-score in [1] is 0.0034; in test [6] it was -0.169; in test [7] it was -0.0987; in test [8], -0.245; in [9], 0.333; in test [10] it was 1.99. Moreover, the z-score was -0.8 (inactive) in [2], -0.868 (inactive) in [3], -0.141 (inactive) in test [4] and 0.815 (inactive) in [5].

As for `COCCCN1C(=O)[C@@]2(c3ccc([N+](=O)[O-])cc3)CC(=O)N(C3CCCCC3)[C@@H]2c2ccc(CO)cc21`, the composite z-score was -0.0976 in test [1]; -0.226 in [6]; -0.214 in test [7]; 0.0116 in test [8]; -0.289 in test [9]; 1.41 in test [10]. Also, the z-score is -0.253 (inactive) in [2], 0.0798 (inactive) in test [3], -0.761 (inactive) in test [4] and -0.593 (inactive) in [5].

For `Cc1ccc(S[C@]2(C(=O)NCCN3CCOCC3)CC(=O)N(Cc3ccccc3Cl)[C@@H]2c2ccc(CO)cc2)cc1`, the composite z-score in [1] was -0.0036; in test [6], -0.625; in test [7], -0.255; in test [8], -2.16; in test [9], 0.269; in test [10], -0.143. In addition, the z-score in test [2] is -2.93 (inactive); in [3] it was -1.98 (inactive); in test [4], 0.441 (inactive); in [5], 1.1 (inactive).

On to `C#CCN(Cc1ccccc1Br)C(/C=C/c1ccccc1)CO` (stereo not given), for which the composite z-score in test [1] was -0.15; in test [6], -0.175; in [7] it was -0.283; in [8] it was 0.0428; in test [9], -0.653; in [10], -0.0683. Besides, the z-score in test [2] is -4.79 (inactive); in test [3], 0.825 (inactive); in test [4], 5.19 (inactive); in [5] it was -1.04 (inactive).

Turning to `COc1cc2c(cc1OC)CN(C(=O)[C@@H]1[C@H]3C(=O)O[C@H](c4ccccc4)[C@H](c4ccccc4)N3[C@H](c3ccc(O)cc3)[C@@]13C(=O)Nc1ccc(C#CC4(O)CCCCCC4)cc13)CC2`, the composite z-score in test [1] was 0.382; in test [6], 1.06; in test [7], -0.287; in [8] it was 0.287; in test [9] it was 0.787; in test [10] it was 1.91. Also, the z-score is -0.292 (inactive) in test [2], -0.37 (inactive) in test [3], -0.168 (inactive) in test [4] and -0.65 (inactive) in test [5].

In the case of `COC(=O)[C@@]1(Cc2ccc(F)cc2)[C@H]2c3cc(C(=O)N(C)C)n(Cc4nc5ccccc5[nH]4)c3C[C@H]2CN1C(=O)c1ccccc1`, the composite z-score is 0.507 in [1]; 0.711 in test [6]; 0.348 in test [7]; -0.806 in [8]; 0.484 in test [9]; -0.586 in [10]. Moreover, the z-score in test [2] is -0.574 (inactive); in [3], 0.528 (inactive); in [4], 1.53 (inactive); in [5], 0.678 (inactive).

Take `COC(=O)[C@@]1(Cc2ccc(F)cc2)[C@H]2c3cc(C(=O)N(C)C)n(Cc4ccc(S(C)(=O)=O)cc4)c3C[C@H]2CN1C(=O)c1ccccc1`: the composite z-score in test [1] is 0.0577; in test [6], 1.02; in test [7] it was 0.266; in test [8], 0.33; in test [9], 0.0685; in test [10], -0.447. For the same compound, the z-score was -0.845 (inactive) in test [2], -0.65 (inactive) in test [3], 0.766 (inactive) in test [4] and -0.428 (inactive) in [5].

`C[N+](C)(C)CCCC[C@@H]1NC(=O)[C@@H]2C[C@H](C(=O)NCCCCCN)[C@H](c3cccc(OCCO)c3)N2C1=O`: the composite z-score was -0.0878 in test [1]; 1.19 in test [6]; -0.117 in test [7]; 0.345 in test [8]; -0.149 in test [9]; -0.125 in [10]. The z-score in test [2] was 0.288 (inactive); in test [3] it was -0.165 (inactive); in test [4], 0.7 (inactive); in [5], 0.508 (inactive).

With `CC(=O)N1Cc2ccccc2C[C@@]2(COC(c3ccc(OCCCO)cc3)=N2)C1=O`, the composite z-score in [1] stood at 0.36; in test [6] it was 1.23; in test [7], 0.407; in test [8], 0.135; in test [9], 0.997; in test [10], 0.504. The z-score in [2] is -2.57 (inactive); in [3], -0.957 (inactive); in [4] it was 1.82 (inactive); in [5] it was -1.42 (inactive).

Consider `CCCC=C(CCC)[C@@H](NS(=O)(=O)c1cccs1)c1ccc(C(=O)OC)cc1`, for which the composite z-score in test [1] was 0.247; in test [6], 1.37; in [7], 0.16; in test [8] it was -0.0907; in test [9] it was 0.647; in [10], -0.168. For the same compound, the z-score in test [2] is -3.88 (inactive); in test [3] it was 0.276 (inactive); in [4], 0.201 (inactive); in [5], 0.91 (inactive).

Regarding `COc1ccc(CCNC(=O)[C@@]2(C)c3ccccc3C(=O)N(Cc3cc(F)cc(C(F)(F)F)c3)[C@H]2c2ccc(CO)cc2)cc1`, the composite z-score was 0.126 in test [1]; -0.55 in test [6]; -0.0791 in [7]; -0.621 in test [8]; -0.0937 in test [9]; -0.0895 in test [10]. Also, the z-score in [2] was -4.52 (inactive); in [3], 1.3 (inactive); in [4], 0.001 (inactive); in test [5] it was -1.28 (inactive).

As for `O=C1[C@H]2C=C(Br)[C@H](C[C@@H]2c2ccccc2)[C@@]12CO2`, the composite z-score in test [1] turned out to be 0.127; in test [6], 0.105; in test [7], 0.0528; in test [8] it was 0.175; in [9], 0.273; in [10], 0.982. The z-score was -0.856 (inactive) in [2], 0.552 (inactive) in test [3], 1.58 (inactive) in test [4] and 4.2 (inactive) in [5].

For the compound `C=CCC(OC(C)=O)[C@@H]1[C@@H](N(Cc2ccc(-c3ccccc3)cc2)C(=O)Cc2ccc(F)cc2)c2cc(OCCCO)ccc2N1C(=O)c1ccc(-c2ccccc2)cc1` (stereo not given in full), the composite z-score in test [1] is -0.163; in [6], 0.711; in test [7], -0.157; in test [8], -0.628; in test [9], -0.222; in test [10], 0.249. Besides, the z-score is -1.13 (inactive) in [2], -0.757 (inactive) in test [3], -1.23 (inactive) in test [4] and -0.0988 (inactive) in test [5].

For `COc1cc2c(cc1OC)CN(C(=O)[C@H]1[C@@H]3C(=O)O[C@@H](c4ccccc4)[C@@H](c4ccccc4)N3[C@@H](c3ccc(O)cc3)[C@]13C(=O)Nc1ccc(C#CCNC(N)=O)cc13)CC2`, the composite z-score in test [1] is 0.438; in [6] it was -0.283; in [7], 0.0357; in [8], 0.437; in [9], 0.0805; in [10] it was 0.74. In addition, the z-score in [2] was -0.431 (inactive); in test [3], -1.68 (inactive); in [4], -1.01 (inactive); in test [5] it was -0.638 (inactive).
